Results filed as inconclusive are left out. Values without a mark were called inactive. The source made the active and inactive calls. Unless noted, calls come from the whole dose curve.
System: not listed separately
Experiment: cAMP Responsive Elements (CRE) small molecule antagonists, cell-based qHTS assay (AID 1963591; active = well fitted inhibition curve with a large enough effect in the signal ratio in the repeat runs, not every such curve was filed as active; the % refers to the signal ratio)
Details: CRE-bla HEK293T, beta-lactamase FRET ratio; series mostly up to 92.4 µM; activity change, negative = inhibition: at the top concentration
How it was run: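 Reporter line CRE-bla HEK 293T in dialyzed-FBS DMEM; cells preincubated 18 h, treated 3 h with compound plus NKH477 (0.25 uM final); LiveBLAzer FRET, 2 h RT.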
% is set by controls: 0 for no effect and ±100 for the full control effect.

Structure (SMILES) | activity change, negative = inhibition | Potency
ClC(Cl)=C(c1ccc(Cl)cc1)c1ccc(Cl)cc1 | -4.13% | 
ClCCN1CCOCC1 | -0.313% | 
C1CCC2CCCCC2C1 (configuration not stated) | -7.3% | 
CC12CC1(C)C(=O)N(c1cc(Cl)cc(Cl)c1)C2=O (configuration not stated) | 4.12% | 
ClCc1cccnc1 |  | inactive
CNC(=O)O/N=C/C(C)(C)S(C)=O (configuration not stated) |  | inactive
Cc1ccccc1CCl | 0.605% | 
CCOP(=S)(OCC)SCSc1cc(Cl)ccc1Cl | -0.0403% | 
Nc1c(Br)cc([N+](=O)[O-])cc1[N+](=O)[O-] | 5.99% | 
COC[C@@H](NC(C)=O)C(=O)NCc1ccccc1 | 0.643% [at 42.4 µM] | 
OCC(Br)CBr (configuration not stated) | -4.97% | 
c1ccc(C2CO2)cc1 (configuration not stated) |  | inactive
CCN(C)N=O | -0.0344% | 
C=CC(=O)OCCO |  | inactive
CCOP(OCC)OCC |  | inactive
CC(=O)C1CCOC1=O (configuration not stated) |  | inactive
C#CCOC(=O)/C=C(C)/C=C/CC(C)CCCC(C)C (configuration not stated) | -6.42% | 

Structure (SMILES) | activity change, negative = inhibition | Potency
CCN(CC)C1CCCCC1 | 8.15% | 
CCCCC(CC)COC(=O)c1ccc(C(=O)OCC(CC)CCCC)c(C(=O)OCC(CC)CCCC)c1 (configuration not stated) |  | inactive
O=C(CCl)CCl |  | inactive
CCCCN=C=O | -3.47% | 
CCOc1cc(C=O)ccc1O |  | inactive
Cl/C=C\CCl | 3.37% | 
C=CC(=O)NC(C)(C)CC(C)=O | 3.8% | 
Cc1ccc(N)cc1C | -1.3% | 
CC(C)(Cl)Cl |  | inactive
CCOS(C)(=O)=O | -2.92% | 
O=C([O-])c1ccccn1.O=C([O-])c1ccccn1.O=C([O-])c1ccccn1.[Cr+3] | -15.6% | 
BrCCc1ccccc1 | -4.93% | 
CN(C)C(=O)C(c1ccccc1)c1ccccc1 |  | inactive
CN(CCCC(=O)c1cccnc1)N=O | -3.05% | 
COC(=O)[C@@H](N)CCCN/C(N)=N/[N+](=O)[O-] | 1.82% [at 42.4 µM] | 
CCCCCCC1CCOC1=O (configuration not stated) | 2.36% | 
O=[N+]([O-])c1ccccc1O |  | inactive

Biological target: Beta-2 adrenergic receptor (Homo sapiens) (UniProt P07550)
Experiment: Adrenergic beta2 receptor (ADRB2) small molecule antagonists, cell-based qHTS assay (AID 1963592); note: nearly all actives have a fitted effect of over 50% in size
Details: CHO-ADRB2 cells, isoproterenol-stimulated cAMP HTRF ratio, 0.5 h; series mostly up to 92.4 µM; activity change, negative = inhibition: at the top concentration
How it was run: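 Assay format: CHO-ADRB2 cells, 18-20hr seeding at 37C/5% CO2, then compound plus 1nM isoproterenol agonist mix for 0.5hr RT. Homogeneous time-resolved fluorescence cAMP detection after 1hr, expressed as 665/615 nm ratio.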

Beta-2 adrenergic receptor (Homo sapiens), sequence (P07550 whole entry, looked up): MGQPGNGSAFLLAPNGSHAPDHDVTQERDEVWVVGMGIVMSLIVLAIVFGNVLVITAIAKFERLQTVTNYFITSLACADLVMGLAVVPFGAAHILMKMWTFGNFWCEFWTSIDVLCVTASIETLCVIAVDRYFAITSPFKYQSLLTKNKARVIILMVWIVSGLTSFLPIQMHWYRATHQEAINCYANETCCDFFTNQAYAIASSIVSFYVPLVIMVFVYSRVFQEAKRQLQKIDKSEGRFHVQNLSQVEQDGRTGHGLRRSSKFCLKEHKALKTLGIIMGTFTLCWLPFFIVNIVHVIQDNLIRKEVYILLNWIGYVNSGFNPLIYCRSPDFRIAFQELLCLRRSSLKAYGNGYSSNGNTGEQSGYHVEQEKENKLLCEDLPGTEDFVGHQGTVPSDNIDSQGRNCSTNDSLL

Structure (SMILES) | activity change, negative = inhibition | Potency
Cc1ccccc1CCl | 3.57% | 
CCOP(=S)(OCC)SCSc1cc(Cl)ccc1Cl | -5.21% | 
Nc1c(Br)cc([N+](=O)[O-])cc1[N+](=O)[O-] | 1.83% | 
COc1cc(OC)nc(NC(=O)NS(=O)(=O)c2ncccc2C(=O)N(C)C)n1 | -10.2% | 
CCN(C)N=O | -20.4% | 
CCOP(OCC)OCC |  | inactive
O=C(CCl)CCl |  | inactive
COc1nc(NC(C)C)nc(NC(C)C)n1 |  | inactive
CCOc1cc(C=O)ccc1O |  | inactive
Cc1ccc(N)cc1C | 1.88% | 
CCOS(C)(=O)=O | 3.09% | 
COCC(=O)N(c1c(C)cccc1C)[C@H](C)C(=O)OC | 0.74% | 
COC(=O)[C@@H](N)CCCN/C(N)=N/[N+](=O)[O-] | -12.4% [at 42.5 µM] | 
CC[N+](=O)[O-] |  | inactive
CCCCCCC1CCOC1=O (configuration not stated) | 4.9% | 

Biological target: Beta-2 adrenergic receptor (Homo sapiens) (UniProt P07550)
Experiment: Adrenergic beta2 receptor (ADRB2) small molecule agonists, cell-based qHTS assay (AID 1963593);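 note: CHO cells stably overexpressing human ADRB2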
Details: CHO-ADRB2 cells, cAMP HTRF, 30 min; series mostly up to 92.4 µM; activation: at the top concentration
How it was run: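 CHO cells stably over-expressing ADRB2 were plated overnight at 37C, then dosed with compounds plus a stimulation mix containing 100uM IBMX and 25uM Ro-20-1724 for 0.5hr at room temperature. cAMP was measured by HTRF competition, 1hr.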

Structure (SMILES) | activation | Potency
ClC(Cl)=C(c1ccc(Cl)cc1)c1ccc(Cl)cc1 | 4.81% | 
CC12CC1(C)C(=O)N(c1cc(Cl)cc(Cl)c1)C2=O (configuration not stated) | -25.2% | 
ClCc1cccnc1 | 5.36% | 
CN(C)C(=O)Nc1ccc(Cl)cc1 | -1.53% | 
COC[C@@H](NC(C)=O)C(=O)NCc1ccccc1 | -0.712% [at 42.5 µM] | 
COc1cc(OC)nc(NC(=O)NS(=O)(=O)c2ncccc2C(=O)N(C)C)n1 | 0.365% | 
c1ccc(C2CO2)cc1 (configuration not stated) | 27% | 
C=CC(=O)OCCO | 0% | 
CC(=O)C1CCOC1=O (configuration not stated) | -35.2% | 
C#CCOC(=O)/C=C(C)/C=C/CC(C)CCCC(C)C (configuration not stated) | 7.74% | 
CCN(CC)C1CCCCC1 | 6.74% | 
CCCCN=C=O | -16.3% | 
COc1nc(NC(C)C)nc(NC(C)C)n1 |  | inactive
C=CC(=O)NC(C)(C)CC(C)=O | -9.44% | 
CC(C)(Cl)Cl | -9.22% | 
BrCCc1ccccc1 | 0.868% | 
CN(C)C(=O)C(c1ccccc1)c1ccccc1 | -12.9% | 
O=[N+]([O-])c1ccccc1O |  | inactive

Biological target: D(2) dopamine receptor (Homo sapiens) (UniProt P14416)
Experiment: Dopamine D2 receptor (DRD2) small molecule agonists, cell-based qHTS assay (AID 1963594); note: nearly all actives have a fitted effect of over 35% in size
Details: HEK293-DRD2 cAMP HTRF, agonist mode, 30 min; series mostly up to 92.4 µM; activation: at the top concentration
How it was run: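 cAMP accumulation in DRD2-HEK293 cells measured by HTRF after 1 h detection; compounds added 10 min before NKH477 (200nM […]) forskolin-analogue stimulation, 30 min at room temperature, with Ro20-1724 present at 0.1 mM final.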

D(2) dopamine receptor (Homo sapiens), sequence (P14416 whole entry, looked up): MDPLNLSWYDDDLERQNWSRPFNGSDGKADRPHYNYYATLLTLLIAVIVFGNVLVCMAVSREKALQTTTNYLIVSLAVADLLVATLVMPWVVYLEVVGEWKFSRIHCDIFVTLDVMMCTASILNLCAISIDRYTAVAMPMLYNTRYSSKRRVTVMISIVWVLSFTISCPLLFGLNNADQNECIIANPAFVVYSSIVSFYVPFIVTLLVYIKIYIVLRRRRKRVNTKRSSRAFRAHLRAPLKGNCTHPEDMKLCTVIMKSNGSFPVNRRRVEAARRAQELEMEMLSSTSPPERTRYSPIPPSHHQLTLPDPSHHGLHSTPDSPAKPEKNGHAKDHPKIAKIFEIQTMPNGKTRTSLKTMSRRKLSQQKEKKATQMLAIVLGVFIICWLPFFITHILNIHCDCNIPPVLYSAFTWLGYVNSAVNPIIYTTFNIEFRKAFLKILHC

Structure (SMILES) | Potency | activation
ClC(Cl)=C(c1ccc(Cl)cc1)c1ccc(Cl)cc1 | inactive | 
ClCCN1CCOCC1 |  | 1.59%
C1CCC2CCCCC2C1 (configuration not stated) |  | 1.78%
CC12CC1(C)C(=O)N(c1cc(Cl)cc(Cl)c1)C2=O (configuration not stated) | inactive | 
ClCc1cccnc1 | inactive | 
CNC(=O)O/N=C/C(C)(C)S(C)=O (configuration not stated) | inactive | 
CN(C)C(=O)Nc1ccc(Cl)cc1 | inactive | 
Cc1ccccc1CCl |  | 5.55%
CCOP(=S)(OCC)SCSc1cc(Cl)ccc1Cl |  | -0.671%
Nc1c(Br)cc([N+](=O)[O-])cc1[N+](=O)[O-] |  | -2.55%
COC[C@@H](NC(C)=O)C(=O)NCc1ccccc1 |  | -5.89% [at 42.5 µM]
COc1cc(OC)nc(NC(=O)NS(=O)(=O)c2ncccc2C(=O)N(C)C)n1 |  | -0.557%
c1ccc(C2CO2)cc1 (configuration not stated) | inactive | 
CCN(C)N=O |  | 0.456%
C=CC(=O)OCCO | inactive | 
CC(=O)C1CCOC1=O (configuration not stated) | inactive | 
C#CCOC(=O)/C=C(C)/C=C/CC(C)CCCC(C)C (configuration not stated) |  | 4.49%
CCN(CC)C1CCCCC1 |  | 9.94%

Structure (SMILES) | Potency | activation
CCCCC(CC)COC(=O)c1ccc(C(=O)OCC(CC)CCCC)c(C(=O)OCC(CC)CCCC)c1 (configuration not stated) | inactive | 
O=C(CCl)CCl |  | 1.19%
CCCCN=C=O |  | 1.18%
COc1nc(NC(C)C)nc(NC(C)C)n1 | inactive | 
CCOc1cc(C=O)ccc1O |  | 1.99%
Cl/C=C\CCl |  | -1.17%
C=CC(=O)NC(C)(C)CC(C)=O |  | -1.76%
Cc1ccc(N)cc1C |  | -4.79%
CC(C)(Cl)Cl | inactive | 
CCOS(C)(=O)=O |  | -1.72%
O=C([O-])c1ccccn1.O=C([O-])c1ccccn1.O=C([O-])c1ccccn1.[Cr+3] |  | -2.09%
BrCCc1ccccc1 |  | 1.96%
COCC(=O)N(c1c(C)cccc1C)[C@H](C)C(=O)OC |  | -0.262%
CN(CCCC(=O)c1cccnc1)N=O |  | 5.49%
CC[N+](=O)[O-] | inactive | 
CCCCCCC1CCOC1=O (configuration not stated) |  | 2.66%
O=[N+]([O-])c1ccccc1O | inactive | 
